# Assay outcomes: PubChem, National Center for Advancing Translational Sciences (NCATS)
# An excerpt weighted towards active compounds, which were near 5.9% of everything screened.
# GLP1R ag: agonists of human GLP-1 receptor | HEK293 GLP-1R CRE-luciferase, luminescence, 4-6 h; cells express a hypersensitive GLP-1R form | Potency, µM (series often up to 45.6 µM), for the others: at the highest dose activation, hits mostly activators | 0.007% of 380,000 active | AID 624172; also: % of control where 0% means no effect
# GLP1R cytotox: cytotoxicity counter-screen for GLP-1 receptor inverse agonists. HEK293 cAMP-luciferase reporter cells, luminescence, 24 h. Potency, µM (doses to about 38.3 µM), inactives show top-dose activity change, negative = inhibition, usual class: inhibitors. 0.13% of 410,000 active. AID 624418;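 also: loss of luciferase light is scored as toxicity; % is scaled to controls: 0 for no effect and ±100 for the full control effect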
#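 Luminescence readout: signal drop marks cytotoxicity. Plated cells grew 12 h at 37 °C, 5% CO2, received 23 nL compound for 24 h, then got luciferase reagent, read after 12 min at RT.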
# RORgamma inh: blocks mouse ROR gamma transcriptional activity; P51450; Drosophila S2 Gal4-RORgamma UAS-luciferase reporter, 20 h; Potency, µM (doses to about 53.6 µM), without a hit: at the top dose activity change, negative = inhibition, hits mostly inhibitors; 5.4% of 310,000 active; AID 2551; also: % is scaled to controls: 0 for no effect and ±100 for the full control effect; nearly all actives have a fitted effect of over 60% in size
# Target sequence (P51450 whole entry, looked up, the tested form may be a part): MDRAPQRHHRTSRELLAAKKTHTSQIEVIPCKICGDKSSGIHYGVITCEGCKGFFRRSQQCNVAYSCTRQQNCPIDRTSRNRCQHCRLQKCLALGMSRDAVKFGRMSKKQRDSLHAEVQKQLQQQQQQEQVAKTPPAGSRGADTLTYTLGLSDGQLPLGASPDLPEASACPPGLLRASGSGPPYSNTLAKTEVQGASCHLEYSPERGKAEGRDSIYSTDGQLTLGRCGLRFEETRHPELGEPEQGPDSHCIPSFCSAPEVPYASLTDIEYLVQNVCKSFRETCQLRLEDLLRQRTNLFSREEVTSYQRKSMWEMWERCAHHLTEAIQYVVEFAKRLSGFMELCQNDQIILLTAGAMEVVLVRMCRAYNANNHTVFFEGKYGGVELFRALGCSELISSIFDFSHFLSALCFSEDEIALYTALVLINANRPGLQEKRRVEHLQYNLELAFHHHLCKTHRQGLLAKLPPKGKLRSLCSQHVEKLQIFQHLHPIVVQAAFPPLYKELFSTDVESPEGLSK
#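 Luminescence from a UAS-regulated Photinus luciferase reporter in stably transfected Drosophila Schneider cells is measured; decreased signal marks ROR gamma inhibition. Fusion expression is induced by 700 uM copper sulfate for 20 hr.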
# GLP-1R inv ag: acts as inverse agonist at human GLP-1 receptor; Potency, µM (top dose mostly 38.3 µM), for the others: top-dose activity change, negative = inhibition, actives largely listed as inhibitors; P43220; 1.6% of 410,000 active; HEK293 GLP-1R CRE-luciferase, luminescence, 24 h; GLP-1R form is constitutively active; also: % is scaled to controls: 0 for no effect and ±100 for the full control effect; nearly all actives have a fitted effect of over 55% in size
#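 qHTS in 1536-well format: reporter HEK293 cells expressing constitutive GLP-1R activity in DMEM + 10% Nu serum, 24 hr with compounds at 37 deg C, luminescence read after 12 min with detection reagent.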
# Gal4-VP16 FLuc: counter-screen for ROR gamma inhibitors: Gal4-VP16 reporter; Drosophila S2 Gal4-VP16 UAS-luciferase, luminescence, 20 h; Potency, µM (titrated, usually from 53.6 µM), for inactives: at the highest dose activity, negative = inhibition, usual class: inhibitors; 3.5% of 310,000 active;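 also: Gal4-VP16 expression switched on by copper sulfate through the metallothionein promoter; % is scaled to controls: 0 for no effect and ±100 for the full control effect; nearly all actives have a fitted effect of over 50% in size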
# An asterisk follows results filed as active; ? = inconclusive; . = no result given; [ ] = remark or other dose. Calls follow the shape of the dose curve; as a rule, active = well fitted curve in the direction sought with a large enough effect; inconclusive = small, poorly fitted or top-dose-only effect, or another doubt; inactive = no such curve, though single readings can be large; an effect the other way counts as inactive or inconclusive. Potency is read from the fitted curve at half-maximal effect.
SMILES,GLP1R ag,GLP1R cytotox,RORgamma inh,GLP-1R inv ag,Gal4-VP16 FLuc
CCCn1c(C)cc(C(=O)COC(=O)c2ccc[nH]c2=O)c1C,-17%,17%,4µM*,?,6.3µM*
CCCCN(C)S(=O)(=O)c1ccc(C(=O)Nc2nnc(-c3cccs3)o2)cc1,.,.,0.32µM*,.,0.89µM*
CC(=O)Nc1ccc2nc(-c3ccccn3)[nH]c2c1,2%,4%,10µM*,10%,-24%
CCCn1c(-c2cccs2)nc2ccccc21,19%,4%,4.5µM*,?,18µM*
CCOc1ccc(CNC(=O)c2ccc(CSc3nc4ccncc4n3Cc3ccc(F)cc3)cc2)cc1,.,6%,.,?,.
Cc1cccc(Cn2c(=O)n(-c3cc(C)cc(C)c3)c(=O)c3oc4ccccc4c32)c1,.,-12%,.,-6%,.
Fc1ccccc1NC(=S)NC1CCCC1,3%,2%,11µM*,1%,?
COc1ccc(C)cc1NC(=O)Nc1nnc(N2CCCCC2)s1,.,4%,.,4%,.
CCCC(=O)OCCNc1cc(Sc2nc3ccccc3[nH]2)c2nonc2c1[N+](=O)[O-],-29%,?,2.8µM*,?,3.2µM*
Cc1cc(C)cc(N(CC(=O)Nc2cccc(C)n2)S(=O)(=O)c2c(C)noc2C)c1,-2%,-5%,?,8.9µM*,-19%
COC(C(=O)Nc1ccc(F)cc1)c1ccccc1 (centres undefined),1%,-4%,43%,-26%,-2%
Fc1ccc(-c2nnc(-c3ccc(Cl)cc3Cl)o2)cc1,2%,1%,14µM*,12%,10µM*
Cc1noc(C)c1C(=O)N1CCC2(CCN(Cc3ccc(C#N)cc3)CC2)CC1,.,.,-18%,.,0%
C=C(C)C1CC[C@]2(CO)CC[C@@]3(C)[C@H](CCC4[C@@]5(C)CCC(O)C(C)(C)C5CC[C@@]43C)C12 (some centres undefined),.,.,-27%,.,-9%
O=C(CCCN1C(=O)/C(=C\c2ccco2)SC1=S)Nc1ccc2ccccc2c1,4%,-6%,13µM*,1%,10µM*
CCOc1ccccc1C(=O)N[C@H](C(=O)Nc1nc2c(s1)CCCC2)C(C)C,21%,?,30%,10µM*,24%
CN(C)Cc1nc2c(c(=O)[nH]1)C(C)(C)Cc1ccccc1-2,-10%,1%,?,0%,?
C=CCOc1ccc(CNn2cn[nH]c2=S)cc1OC,0%,-14%,-27%,48%,9%
Cc1ccccc1C(=O)NC(=S)N(C)C1CCCCC1,-1%,?,?,?,2.8µM*
CN(C)c1ncc2nc(-c3ccc(Cl)cc3)c(=O)n(Cc3cccs3)c2n1,.,.,6%,.,1%
COCCNC(=S)N/N=C(\C)c1cc2ccccc2o1,8%,7.9µM*,5µM*,?,4.5µM*
c1ccc(OCCn2c(COc3ccccc3)nc3ccccc32)cc1,.,16%,.,?,.
CCCCCn1c(=O)[nH]c2cc(C(=O)Nc3ccc(OC)c(OC)c3)ccc2c1=O,-2%,0%,.,9%,.
COC(=O)c1oc2ccc(Br)cc2c1NC(=O)CCN1CCOCC1,22%,11%,2%,-5%,-7%
CCN(CC)CCNc1ccc(CO)c2oc3cc(Cl)ccc3c(=O)c12,-3%,-16%,.,4.5µM*,.
CN1CCN(C(=S)NC(=O)c2cccc([N+](=O)[O-])c2)CC1,-3%,?,1µM*,?,1.3µM*
COC(=O)C/C=C\[C@@H](C)[C@@H](/C=N\OC[C@@H](C)[C@H](OCc1ccccc1)C(C)C)OC,.,.,20%[10 µM],.,-10%[10 µM]
CC1=C/C(=N\NC(=O)c2ccc(O)cc2)CC1,1%,5%,13µM*,22%,?
CCc1ccc(S(=O)(=O)c2nnn(-c3ccc(F)cc3)c2N)cc1,.,-21%,.,-15%,.
O=C(NCc1ccco1)C(c1ccncc1)N(C(=O)Cc1cccs1)c1ccccc1 (centres undefined),8%,11%,11%,4%,5%
